Source: PubChem BioAssay AID488890 (Southern Research Specialized Biocontainment Screening …, 2010)
About 1,300 (0.41%) of roughly 320,000 compounds were called active. Roughly 3% stayed inconclusive and do not appear here. The rule behind the calls is not given here. A selection follows. Potency and affinity values are given separately.

test: growth inhibition of non-replicating M. tuberculosis (AID 488890); settings: Mycobacterium tuberculosis non-replicating, at 25 µM, stronger effect = higher value;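 note: plate controls were DMSO cells for no effect and high antibiotic wells for full effect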

Going from COc1ccc(NC(=O)CN(Cc2ccccc2)S(C)(=O)=O)c(OC)c1 to COc1ccc(OC)c(C(=O)COC(=O)c2ccc([N+](=O)[O-])o2)c1, the inhibition rises from 6.99% to 54.8%.

Compared with CO/N=C(\C)c1ncc(C(F)(F)F)cc1N1CCOCC1, Cc1nnsc1C(=O)N1CCN(c2cc(C(F)(F)F)ccn2)CC1 is higher in inhibition: -6.77% for the first, 1.32% for the second.

Compared with Cc1ccc(C(=O)NC(NCC2CCCO2)C(Cl)(Cl)Cl)cc1 (stereo not given), CC1CCCN(CCCNC(=O)c2ccc(N3CCCC3=O)cc2)C1 (stereo not given) is higher in inhibition: -8.87% for the first, -2.78% for the second.

First: O=C(CCC(=O)N1CCN(c2ccccc2)CC1)Nc1nnc(C2CCCCC2)s1
Second: CC(=O)c1cccc(NC(=O)CCc2nnc3ccc(N4CCN(C)CC4)nn23)c1
The inhibition of the first is lower: -14.5% for the first, 1.24% for the second.

Compared with O=C(CSc1nnc(COc2ccccc2F)n1-c1ccccc1)NC1CCS(=O)(=O)C1 (stereo not given), Cc1c(NC(=O)c2ccccc2NC(=O)COc2ccccc2)cccc1C(=O)O is higher in inhibition: -2.12% for the first, 4.87% for the second.

Going from Cc1ccc(NC(=S)N(CCN(C)C)Cc2cc3cc(C)ccc3[nH]c2=O)cc1 to COc1ccc2[nH]c(=O)c(CN(C(=O)c3cccnc3)c3ccc(C)c(C)c3)cc2c1, the inhibition falls from 56.8% to -6.7%.

First: COc1ccccc1CNC(=O)c1cnccn1
Second: O=C(O)COc1cccc(NC(=O)c2ccccc2)c1
The inhibition of the first is higher: 41.3% for the first, -6.49% for the second.

Compared with O=C(N/N=C/c1ccc(Cl)s1)c1ccccc1[N+](=O)[O-], O=C(N/N=C/c1ccc(Br)s1)c1ccccc1[N+](=O)[O-] is higher in inhibition: 19.9% for the first, 88.6% for the second.

First: O=C(N/N=C\c1cc(Br)c(Br)o1)c1cncc(Br)c1
Second: COc1cc([N+](=O)[O-])cc(/C=N/NC(=O)c2cncc(Br)c2)c1O
The inhibition of the first is lower: -11.5% for the first, 10.5% for the second.

Compared with Cc1ccc(-c2cc(C(=O)OCn3nnc4ccccc4c3=O)c3ccccc3n2)cc1, Cn1cccc1/C=N/NC(=O)c1cc(-c2cccs2)nc2ccccc12 is lower in inhibition: -0.92% for the first, -12.1% for the second.

First: CC1NC(=S)N(C2CCCCC2)C1=O (stereo not given)
Second: O=C1c2ccccc2C(=O)N1C1CCCCC1
The inhibition of the first is higher: 7.51% for the first, -9.63% for the second.

Compared with Brc1ccc(-c2nnc(-c3ccco3)o2)cc1, O=C(O)c1ccc(CSc2nnc(-c3ccco3)o2)cc1 is lower in inhibition: 9.05% for the first, 3.82% for the second.

Going from Cc1cccc(-c2nnc(SCc3ccccc3)o2)c1 to O=C(O)c1cccc(CSc2nnc(-c3ccco3)o2)c1, the inhibition falls from 64.4% to 3.8%.

Compared with COc1ccccc1N1CCN(CC(O)COCc2cccs2)CC1 (stereo not given), COc1ccccc1C(=O)N1CCC(C(=O)c2ccc(F)cc2)CC1 is higher in inhibition: -4.29% for the first, 5.17% for the second.

Going from COc1cc2[nH]c(=O)n(C3CCCCC3)c(=O)c2cc1OC to COc1cc(C(=O)COC(=O)c2ccc([N+](=O)[O-])o2)cc(OC)c1OC, the inhibition rises from 6.65% to 34.7%.

First: COc1c[nH]n(-c2ccccc2)c(=O)c1=O
Second: COC(=O)c1[nH]nc(C(=O)OC(C)(C)C)c1-c1ccccc1
The inhibition of the first is higher: 3.41% for the first, 0.97% for the second.

First: O=C(C1CC(=O)N(c2ccc(Cl)cc2)C1)N1CCOCC1 (stereo not given)
Second: O=C(OCC(=O)N1CCN(S(=O)(=O)c2ccc(Cl)cc2)CC1)c1ccc([N+](=O)[O-])o1
The inhibition of the first is lower: -7.5% for the first, 67.7% for the second.

First: COc1ccc(OCC(=O)N/N=C2\CCCCc3ccccc32)cc1
Second: COc1ccc(OCC(=O)N/N=C2\CCCc3ccccc32)cc1
The inhibition of the first is lower: 22.5% for the first, 34.2% for the second.

Compared with Cc1c(Cl)c([N+](=O)[O-])nn1CC(=O)N1CCN(Cc2ccccc2)CC1, O=C(OCC(=O)N1CCN(S(=O)(=O)c2ccccc2)CC1)c1ccc([N+](=O)[O-])o1 is higher in inhibition: -5.75% for the first, 66.7% for the second.

Compared with O=C(COc1c(Cl)cccc1Cl)NN1C(=O)CSC1=S, O=C(COc1ccc(-n2cnnn2)cc1)Nc1cccc(Cl)c1Cl is lower in inhibition: 8.7% for the first, 5.43% for the second.

Compared with C/C(=N\NC(=O)CCCNc1ccccc1)c1ccncc1, C/C(=N\NC(=O)CCCNc1cccc(C)c1)c1ccncc1 is lower in inhibition: 1.29% for the first, -0.79% for the second.

First: CCCCCCCCCC(=O)N/N=C(\C)c1cccnc1
Second: CCCCCCCC(=O)N/N=C(\C)c1cccnc1
The inhibition of the first is higher: -3.96% for the first, -21.2% for the second.

First: FC(F)C(F)(F)C1=CC(c2ccccc2)=NCCN1
Second: Cc1nnc(N/N=C/c2ccccc2C(F)(F)F)n1N
The inhibition of the first is higher: 12.6% for the first, 3.91% for the second.

Compared with COc1ccc(CN(C(=O)c2ccco2)C2CCS(=O)(=O)C2)cc1 (stereo not given), COc1ccc(CNC(=O)C(C)c2ccc([N+](=O)[O-])cc2)cc1 (stereo not given) is higher in inhibition: 1.18% for the first, 36.2% for the second.

Going from COc1ccc(N2CCN(S(=O)(=O)c3ccc4c(c3)CC(C)N4C(=O)C3CC3)CC2)cc1 (stereo not given) to CC1CCCCN1S(=O)(=O)c1ccc([N+](=O)[O-])cc1 (stereo not given), the inhibition rises from -6.48% to -4.65%.

First: O=C(COC(=O)c1ccc([N+](=O)[O-])o1)c1ccccc1
Second: O=C(COC(=O)c1ccc([N+](=O)[O-])o1)NCc1ccccc1
The inhibition of the first is lower: 22.4% for the first, 49.8% for the second.

Going from Cn1c(N)c(C(=O)COC(=O)c2ccc([N+](=O)[O-])o2)c(=O)n(C)c1=O to CCc1ccc(C(=O)OCC(=O)c2c(N)n(CC(C)C)c(=O)n(C)c2=O)cc1, the inhibition falls from 69.7% to 24.9%.

First: O=C(O)C1CCCN(S(=O)(=O)c2ccccc2[N+](=O)[O-])C1 (stereo not given)
Second: CCC(Oc1ccc(F)cc1)C(=O)N1CCCCCCC1 (stereo not given)
The inhibition of the first is higher: -3.19% for the first, -13.2% for the second.

First: COc1ccc(C(=O)NCC(C)NC(=O)c2ccc(OC)c(Br)c2)cc1Br (stereo not given)
Second: COC(=O)COc1cccc(NC(=O)c2cc(OC)cc(OC)c2)c1
The inhibition of the first is lower: -0.81% for the first, 58.8% for the second.

Going from COCCNC(=O)CS(=O)(=O)Cc1nc(-c2ccc(C)cc2)oc1C to COCCn1c(C)cc(C(=O)COC(=O)c2ccc(S(=O)(=O)N(C)C)cc2)c1C, the inhibition rises from -26% to -12.9%.

Compared with CCC(CO)Nc1ncnc2onc(-c3ccc(F)cc3)c12 (stereo not given), Cc1ccc(N(C(=O)CS(=O)CC(=O)Nc2ccc(F)cc2)C(C)C(=O)NC(C)(C)C)cc1 (stereo not given) is higher in inhibition: -5.65% for the first, -2.13% for the second.

Compared with Cc1ccc(NC(=O)COC(=O)Cn2c(C)csc2=O)cc1, COCCn1c(C)cc(C(=O)COC(=O)c2cccc(O)c2)c1C is lower in inhibition: 7.46% for the first, -6.95% for the second.

Going from COc1ccc([N+](=O)[O-])cc1NC(=O)c1cncc(Br)c1 to Cc1cccc(C(=O)Nc2cccc(OCC(=O)O)c2)c1, the inhibition falls from 36.5% to -11.3%.

Compared with CCOCCCNC(=O)C(c1ccccc1)N(Cc1ccc2c(c1)OCO2)C(=O)c1ccccc1O (stereo not given), Cc1cccc(N(C(=O)c2snc(C(N)=O)c2N)C(C(=O)NCc2ccccc2)c2ccncc2)c1 (stereo not given) is higher in inhibition: 4.13% for the first, 11.8% for the second.

Compared with Cc1cccc(C(=O)Nc2cccc(OC(=O)c3cccc(C)c3)c2)c1, Cc1cc(Cl)nc(Cl)c1C(=O)NCCc1ccccc1 is lower in inhibition: 51.4% for the first, 5.34% for the second.
